We go through 23 compounds from PubChem BioAssay (Tox21).

Inconclusive results are not listed. Active and inactive are the calls of the source. Unless noted, calls follow the shape of the dose curve; as a rule, active = well fitted curve in the direction sought with a large enough effect in the repeat runs; inconclusive = weak or mixed curves; inactive = no such curve, though single readings can be large; an effect the other way counts as inactive or inconclusive.

Assay [1] can be described thus: qHTS assay to identify small molecule antagonists of the glucocorticoid receptor (GR) signaling pathway - cell viability counter screen (AID 720693; also: nearly all actives have a fitted effect of over 55% in size). (In qHTS, concentration-response curves come from the screen itself.)
Assay [2] can be described thus: qHTS assay for identifying genotoxic compounds that show differential cytotoxicity against isogenic chicken DT40 cell lines with known DNA damage response pathways - wild type cell line (AID 743012). Also: nearly all actives have a fitted effect of over 60% in size. Also: potency is read from the fitted curve at half-maximal effect. In short, it runs like this:
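Quantitative HTS on parental DT40 cells: 40 h compound treatment at 37 C/5% CO2, with viability then determined by CellTiter-Glo luminescence. Values serve as the DNA repair-proficient reference for differential cytotoxicity.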

Assay [3] is described as follows: qHTS assay for identifying genotoxic compounds that show differential cytotoxicity against isogenic chicken DT40 cell lines with known DNA damage response pathways - Rev3 mutant cell line (AID 743014). Also: nearly all actives have a fitted effect of over 55% in size. Also: potency is read from the fitted curve at half-maximal effect.
Assay [4] can be described thus: qHTS assay for identifying genotoxic compounds that show differential cytotoxicity against isogenic chicken DT40 cell lines with known DNA damage response pathways - Rad54/Ku70 mutant cell line (AID 743015). Also: nearly all actives have a fitted effect of over 60% in size. Also: potency is read from the fitted curve at half-maximal effect.
The nature of assay [5]: qHTS assay to identify small molecule antagonists of the androgen receptor (AR) signaling pathway - cell viability counter screen (AID 743033; also: nearly all actives have a fitted effect of over 45% in size).
The nature of assay [6]: qHTS assay to identify small molecule antagonists of the androgen receptor (AR) signaling pathway using the MDA cell line - cell viability counter screen (AID 743041; also: nearly all actives have a fitted effect of over 45% in size). In short, it runs like this: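 MDA-kb2 AR-luc cells (MMTV-luciferase, AR/GR responsive) treated with compounds plus R1881 agonist for 16 h at 37C. CellTiter-Fluor added at 15.5 h; fluorescence read after 30 min in the same wells.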

In assay [7] the target is Androgen receptor (Homo sapiens) (UniProt P10275). As to the kind of experiment: qHTS assay to identify small molecule agonists of the androgen receptor (AR) signaling pathway using the MDA cell line (AID 743040; also: nearly all actives have a fitted effect of over 20% in size). Put shortly: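 MDA-kb2 breast carcinoma cells carrying MMTV-luciferase (responsive to AR and GR), plated 5 h then treated 16 h with compounds at 37C, 0% CO2. Read-out was ONE-Glo luminescence after 30 min at room temperature.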
Androgen receptor (Homo sapiens), sequence (P10275 whole entry, looked up): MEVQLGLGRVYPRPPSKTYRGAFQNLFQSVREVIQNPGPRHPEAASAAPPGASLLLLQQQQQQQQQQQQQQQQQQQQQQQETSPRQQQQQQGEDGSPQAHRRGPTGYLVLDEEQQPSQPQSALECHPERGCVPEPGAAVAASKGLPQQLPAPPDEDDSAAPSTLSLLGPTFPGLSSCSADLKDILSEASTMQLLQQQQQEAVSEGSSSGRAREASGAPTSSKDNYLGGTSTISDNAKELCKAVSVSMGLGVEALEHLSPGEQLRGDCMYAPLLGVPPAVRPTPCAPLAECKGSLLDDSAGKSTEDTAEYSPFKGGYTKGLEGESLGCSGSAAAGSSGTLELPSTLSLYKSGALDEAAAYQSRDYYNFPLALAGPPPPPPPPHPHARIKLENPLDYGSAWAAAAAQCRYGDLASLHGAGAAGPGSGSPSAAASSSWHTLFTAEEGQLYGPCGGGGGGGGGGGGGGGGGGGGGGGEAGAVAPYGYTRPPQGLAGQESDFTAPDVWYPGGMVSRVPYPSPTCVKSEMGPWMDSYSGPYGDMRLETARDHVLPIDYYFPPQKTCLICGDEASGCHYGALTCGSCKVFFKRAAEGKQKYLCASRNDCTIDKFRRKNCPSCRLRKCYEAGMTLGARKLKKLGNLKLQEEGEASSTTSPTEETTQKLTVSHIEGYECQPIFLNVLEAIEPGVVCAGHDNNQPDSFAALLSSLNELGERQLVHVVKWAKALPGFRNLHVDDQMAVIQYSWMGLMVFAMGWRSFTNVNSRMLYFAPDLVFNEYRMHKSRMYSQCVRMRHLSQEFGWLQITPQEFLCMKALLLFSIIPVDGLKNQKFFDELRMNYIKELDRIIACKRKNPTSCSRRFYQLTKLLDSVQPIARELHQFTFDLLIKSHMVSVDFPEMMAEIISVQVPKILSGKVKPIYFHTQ

Assay [8] shares this target. As to the kind of experiment: qHTS assay to identify small molecule antagonists of the androgen receptor (AR) signaling pathway using the MDA cell line (AID 743042; also: nearly all actives have a fitted effect of over 55% in size). Put shortly: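 MDA-kb2 breast carcinoma cells carrying MMTV-luciferase (AR/GR responsive) were co-treated with compounds and the agonist R1881 for 16 h at 37C. Inhibition read as ONE-Glo luminescence; CellTiter-Fluor fluorescence measured in parallel for cytotoxicity.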

Assay [9] has the same target. The assay can be described thus: qHTS assay to identify small molecule antagonists of the androgen receptor (AR) signaling pathway (AID 743035; active = well fitted inhibition curve with a large enough effect in the signal ratio in the repeat runs, not every such curve was filed as active; the % refers to the signal ratio). In short, it runs like this:
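Cell line: GeneBLAzer AR-UAS-bla GripTite (HEK293). Stimulus: R1881 added after compound. Exposure: 16 h, 37C, 5% CO2. Readout: LiveBLAzer B/G FRET fluorescence after 2 h at room temperature.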

Assay [10] has the same target. As to the kind of experiment: qHTS assay to identify small molecule agonists of the androgen receptor (AR) signaling pathway (AID 743036; active = well fitted activation curve with a large enough effect in the signal ratio in the repeat runs, with a control signal flat, not every such curve was filed as active; the % refers to the signal ratio). In short, it runs like this: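 HEK293 cells stably carrying a UAS-driven beta-lactamase reporter (GeneBLAzer AR-UAS-bla-GripTite) were plated at 2,000 cells/well, rested 4 h at 37C, then exposed to compounds in DMSO for 16 h. LiveBLAzer B/G FRET substrate was added for 2 h at room temperature; fluorescence read.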

Turning to `Cc1ccc(Nc2c(F)cccc2Cl)c(CC(=O)O)c1`, the Potency entry in assay [1], in assay [2], in assay [3], in assay [4], in assay [5] and in [6] was “inactive” each time.

Take `O=[N+]([O-])c1ccc2ncccc2c1`: the Potency result in [1], in assay [2], in [3], in assay [4], in [5] and in assay [6] was “inactive” each time.

With `COc1ccc(/C=C/C(=O)c2ccc(OC)cc2OC)cc1`, the Potency entry in assay [1], in assay [5] and in assay [6] was “inactive” throughout. Moreover, the Potency was 10.6 µM (active) in assay [2], 16.8 µM (active) in [3] and 18.8 µM (active) in [4].

Turning to `CCSC(=O)N(CC)CC`, the Potency entry in assay [1], in assay [2], in assay [3], in [4], in [5] and in assay [6] was “inactive” in each case.

In the case of `CN1CCCN(C(c2ccccc2)c2ccc(Cl)cc2)CC1` (configuration not stated), the Potency entry in assay [1], in assay [7], in [6] and in assay [8] was “inactive” in each case. Besides, the Potency in assay [2] is 9.44 µM (active); in assay [3], 11.9 µM (active); in [4], 18.8 µM (active).

As to `O=C(O)CCC(=O)OC[C@@H](NC(=O)C(Cl)Cl)[C@H](O)c1ccc([N+](=O)[O-])cc1`, the Potency entry in assay [1], in assay [3], in assay [4], in assay [5] and in [6] was “inactive” in each case.

As for `O=C(C(=O)c1ccco1)c1ccco1`, the Potency result in assay [1], in [3], in assay [4], in [5], in [9] and in assay [7] was “inactive” each time. The Potency result in [6] and in assay [8] was “inactive” in each case. The call in [10] was inactive.

In the case of `O=S(=O)(Cl)c1c(Cl)cccc1Cl`, the Potency result in assay [1], in assay [3], in assay [4], in assay [5], in assay [7] and in assay [6] was “inactive” in each case. The Potency result in [8] was “inactive”. Besides, the call in assay [10] was inactive.

Take `C=C(C)C(=O)OCCC(F)(F)C(F)(F)C(F)(F)C(F)(F)C(F)(F)C(F)(F)F`: the Potency result in assay [1], in [2], in assay [4], in assay [5] and in assay [6] was “inactive” throughout.

For the compound `COC1CCC=CO1` (configuration not stated), the Potency entry in assay [1], in assay [2], in [4], in assay [5] and in [6] was “inactive” each time.

Consider `O=CNNC=O`, for which the Potency result in assay [1], in assay [2], in [4], in assay [5] and in assay [6] was “inactive” in each case.

Take `O=C(Oc1ccccc1)c1ccc2ccccc2c1O`: the Potency entry in assay [1], in [5], in assay [9], in assay [7], in assay [6] and in assay [8] was “inactive” throughout. The Potency in assay [3] is 54.5 µM (active); in [4], 48.6 µM (active). Besides, the result in assay [10] was inactive.

Consider `CCCCCCC(O)CCOC(C)=O` (configuration not stated), for which the Potency entry in assay [1], in assay [2], in [4], in assay [5] and in assay [6] was “inactive” each time.

As for `Cc1ccc(N(CC2=NCCN2)c2cccc(O)c2)cc1`, the Potency result in [1], in assay [5] and in assay [6] was “inactive” each time. Besides, the Potency in [2] is 23.7 µM (active).

`CCCCOC(=O)CCCCC(=O)OCCCC`: the Potency entry in assay [1], in [2], in [4], in assay [5] and in assay [6] was “inactive” throughout.

As for `CC1CCc2nccnc21` (configuration not stated), the Potency result in assay [1], in assay [2], in assay [5] and in assay [6] was “inactive” each time. The Potency in assay [4] was 54.5 µM (active).

Consider `COc1cc(NC(C)CCCN)c2ncccc2c1` (configuration not stated), for which the Potency result in assay [1] and in assay [6] was “inactive” each time. Further, the Potency in assay [2] was 11.4 µM (active); in assay [4], 12.7 µM (active).

With `CC(C)C1CCC(C(=O)N[C@H](Cc2ccccc2)C(=O)O)CC1` (some centres not stated), the Potency entry in [1], in [2], in [4], in assay [5] and in assay [6] was “inactive” in each case.

On to `O=C(O)c1cc(Cl)cc(Cl)c1O`, for which the Potency result in assay [1], in assay [3], in assay [4], in [5], in [7] and in [6] was “inactive” in each case. Further, the Potency entry in assay [8] was “inactive”. Also, the compound was called inactive in assay [10].

Take `O=C1[C@@H]2[C@H]3CC[C@H](C3)[C@@H]2C(=O)N1CCCCN1CCN(c2ncccn2)CC1`: the Potency entry in assay [1], in assay [2], in assay [3], in assay [5] and in assay [6] was “inactive” in each case.

For `c1ccc(CCCc2ccncc2)cc1`, the Potency entry in [1], in assay [2], in assay [4], in assay [5] and in assay [6] was “inactive” throughout.

Consider `CC1=CC[C@@H]2C[C@H]1C2(C)C`, for which the Potency result in assay [1], in [2], in assay [5] and in assay [6] was “inactive” throughout.

For the compound `CC(=O)OCC(=O)[C@@]1(OC(C)=O)[C@@H](C)C[C@H]2[C@@H]3C[C@H](F)C4=CC(=O)C=C[C@]4(C)[C@@]3(F)[C@@H](O)C[C@@]21C`, the Potency entry in assay [1], in assay [5] and in assay [6] was “inactive” in each case. Besides, the Potency was 26.6 µM (active) in assay [2] and 11.9 µM (active) in assay [3].
